# Test results taken from PubChem BioAssay.
# Activity calls are given as the source filed them.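 How the source made its calls, unless noted: active means visually confirmed hit in the image check and inhibition above 20%; inconclusive means visually confirmed hit but inhibition not above 20%; inactive means no visual hit in the image check.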
# Columns and labels:
# [1] = inhibitors of TNFa-induced NFkB p65 translocation, primary screen, imaging, HUVEC, MLSMR starter and 10KST1 sets (AID 438;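 active means inhibition above 20% together with a positive visual image hit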;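 further: compound added about 3h40 before a 20 min TNFalpha stimulation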;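 on inhibition: signal is the nuclear over cytoplasmic p65 intensity ratio per well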); conditions: HUVEC TNFa-induced p65 nuclear translocation; cell count: measured here: nuclei count (cytotoxicity indicator), at 2.08 µM; inhibition: at 2 µM, stronger effect = higher value, 0% TNFa-plus-vehicle, 100% no-TNFa wells
# [2] = inhibitors of mutant huntingtin aggregation, primary screen, imaging, exon1htt(103Q)mCFP cells, high-content imaging (AID 483;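 active means visual image review flags a hit and inhibition of aggregation exceeds 20%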;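 further: compound exposure lasted 3 days before fixation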;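 on nuclei count: percent of the per-plate median nuclei count of sample wells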); conditions: exon1htt(103Q)mCFP cell line, aggregate imaging, at 2 µM; inhibition of aggregation: stronger effect = higher value; nuclei count: measured here: cell count, toxicity
# [3] = inhibitors of E-selectin induction by TNFa, primary screen, imaging, HUVEC, immunofluorescence, MLSMR starter and 10KST1 sets (AID 487); conditions: HUVEC TNFalpha-induced E-selectin immunofluorescence imaging, at 2 µM; inhibition: stronger effect = higher value; nuclei count: measured here: cell number, toxicity;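 on inhibition: signal is fraction of cell area covered by stained E-selectin grains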;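 on nuclei count: 100% = median nuclei count of all wells on the same plate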
# [4] = target: Voltage-gated potassium channel subunit beta-2 (Rattus norvegicus) (UniProt P62483); test: KvBeta enzyme negative modulators, primary screen, biochemical, NADPH fluorescence (AID 622;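 active means fluorescence slope higher than the sample average by over 3 SD, cut at about -0.22 in these data, passing the limit was not always enough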;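 further: slope of raw intensity against log time taken from 70 to 1610 s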); conditions: recombinant KvBeta, 4-cyanobenzaldehyde reduction, at 10 µM, stronger effect = higher value
# [5] = target: Voltage-gated potassium channel subunit beta-2 (Rattus norvegicus) (UniProt P62483); test: KvBeta positive modulators, primary screen, biochemical, NADPH fluorescence (AID 623;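 active means NADPH fluorescence slope more negative than the mean of all samples by about 3 SD, 99.7% confidence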;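 further: fluorescence intensity change per second fitted from 20 to 320 s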); conditions: Recombinant KvBeta, NADPH fluorescence decrease slope, 10 min; at 10 µM; stronger effect = lower value
# [6] = target: Alpha-2C adrenergic receptor (Homo sapiens) (UniProt P18825); test: modulators of alpha2C/GIRK thallium flux, primary screen, cell-based, HEK293 alpha2C/GIRK1/2 (AID 624;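 active means fluorescence slope after compound addition differing from the mean of all screened samples at 99.7% confidence, in either direction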;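 further: slope of fluorescence ratio to pre-addition baseline per second over 15 to 24 s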); conditions: thallium flux BTC fluorescence, at 10 µM, actives lie on both sides
# [7] = inhibitors of Sendai virus-induced IRF3 signaling, primary screen, TLR/RLR signaling modifier project, cell-based, Sendai virus stimulus, luciferase, 10K MLSCN set (AID 602276;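 active means inhibition at or above 50% at 10 µM; inactive means inhibition below 50%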;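 further: firefly luciferase from ISG56 promoter only with Renilla not read in this screen; 0% = Sendai virus plus DMSO and 100% = medium plus DMSO without virus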); conditions: HEK293 RL24 IRF3 luciferase reporter, at 10 µM, stronger effect = higher value
# [8] = inhibitors of poly I:C-induced TLR3 signaling, primary screen, cell-based, poly I:C stimulus, luciferase, 10K MLSCN set (AID 602277;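 active means inhibition of the reporter signal at or above 50%; inactive means inhibition below 50%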); conditions: HEK293-TLR3 RL24 IRF3 luciferase reporter, at 10 µM, stronger effect = higher value
# Chain of Voltage-gated potassium channel subunit beta-2 (Rattus norvegicus) (P62483 whole entry, looked up): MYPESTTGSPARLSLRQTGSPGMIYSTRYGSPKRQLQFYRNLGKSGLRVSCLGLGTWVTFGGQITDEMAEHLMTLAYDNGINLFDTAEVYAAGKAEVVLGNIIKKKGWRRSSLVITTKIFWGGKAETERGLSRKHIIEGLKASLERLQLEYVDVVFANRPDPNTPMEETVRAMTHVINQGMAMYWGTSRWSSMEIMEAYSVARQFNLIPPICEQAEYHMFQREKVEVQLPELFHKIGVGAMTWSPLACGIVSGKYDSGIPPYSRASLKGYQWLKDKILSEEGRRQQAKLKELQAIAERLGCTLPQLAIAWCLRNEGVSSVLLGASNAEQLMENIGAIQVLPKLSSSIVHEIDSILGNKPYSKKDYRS
# Chain of Alpha-2C adrenergic receptor (Homo sapiens) (P18825 whole entry, looked up): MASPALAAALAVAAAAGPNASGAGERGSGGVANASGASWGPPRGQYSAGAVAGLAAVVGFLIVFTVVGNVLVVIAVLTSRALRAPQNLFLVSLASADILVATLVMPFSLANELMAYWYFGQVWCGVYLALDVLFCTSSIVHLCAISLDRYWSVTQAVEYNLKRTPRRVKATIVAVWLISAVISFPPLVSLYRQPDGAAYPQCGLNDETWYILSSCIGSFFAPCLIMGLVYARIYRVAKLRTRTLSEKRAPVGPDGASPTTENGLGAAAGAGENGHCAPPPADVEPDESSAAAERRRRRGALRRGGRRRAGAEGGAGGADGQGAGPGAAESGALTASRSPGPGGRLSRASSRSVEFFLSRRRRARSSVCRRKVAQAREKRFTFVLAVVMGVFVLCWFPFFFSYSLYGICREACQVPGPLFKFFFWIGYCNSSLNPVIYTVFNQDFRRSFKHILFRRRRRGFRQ
Structure (SMILES),cell count [1],inhibition [1],inhibition of aggregation [2],nuclei count [2] [%],inhibition [3],nuclei count [3] [%],fluorescence slope [4],NADPH fluorescence slope [5],slope [6],inhibition [7],inhibition [8]
CCCOc1ccc(NC2=CC(=O)CC(C)(C)C2)cc1,342,3.8% (inactive),-7.1% (inactive),119,-89.3% (inactive),117,-0.405 (inactive),-4.9e-05 (inactive),0.00457 (inactive),-1.23% (inactive),-12.8% (inactive)
COc1ccc(C)cc1S(=O)(=O)Nc1cccnc1,283,0.4% (inactive),13.9% (inactive),78.8,-61.4% (inactive),90,-0.475 (inactive),-3.8e-05 (inactive),0.00515 (inactive),25.8% (inactive),25.5% (inactive)
COc1cc(Cl)c(C)cc1NC(=O)COC(=O)c1cnc(C)cn1,345,3.8% (inactive),16.5% (inactive),95.2,-118% (inactive),110,-0.51 (inactive),3.8e-05 (inactive),0.00519 (inactive),-3.59% (inactive),12.5% (inactive)
N#CCOc1nc(N2CCOCC2)nc(N2CCOCC2)n1,552,-30.6% (inactive),3% (inactive),76.6,-10.4% (inactive),100,-0.287 (inactive),-4.5e-05 (inactive),0.00534 (inactive),10.5% (inactive),18.6% (inactive)
COc1cccc(NC(=O)C2C3C=CC4(O3)C2C(=O)N(C(C)C)C4C(=O)NC2CCCCC2C)c1 (centres undefined),424,2.6% (inactive),-8.5% (inactive),110,-98.5% (inactive),114,-0.525 (inactive),3.5e-06 (inactive),0.00614 (inactive),2.64% (inactive),7.71% (inactive)
O=C(NCc1nc2ccccc2[nH]1)c1ccc(Cl)c(S(=O)(=O)N2CCCC2)c1,594,-15.4% (inactive),-35.2% (inactive),101,47% (inactive),112,-0.531 (inactive),2.5e-05 (inactive),0.00466 (inactive),-7.84% (inactive),-15.6% (inactive)
O=C(CSc1nnc(CNC(=O)c2cccs2)o1)NCCc1ccccc1,644,-2.2% (inactive),-14.6% (inactive),82.7,-25.7% (inactive),115,-0.375 (inactive),-4.4e-05 (inactive),0.00483 (inactive),18.5% (inactive),16.6% (inactive)
Cc1nnc(SCC(=O)Nc2nccs2)s1,501,-10.8% (inactive),12.1% (inactive),116,-0.9% (inactive),115,-0.413 (inactive),-7.7e-05 (inactive),0.00513 (inactive),-7.71% (inactive),-7.69% (inactive)
COc1ccc(-c2nnc(SCCC(=O)O)n2-c2ccccc2)cc1,348,2.5% (inactive),-19.5% (inactive),107,-10.9% (inactive),124,-0.644 (inactive),1.6e-05 (inactive),0.00524 (inactive),12.1% (inactive),16.4% (inactive)
CCn1c(NC(=O)c2cccc(Cn3cc(Cl)cn3)c2)nc2ccccc21,598,4% (inactive),13.3% (inactive),81.8,-45.1% (inactive),110,-0.506 (inactive),-5.4e-05 (inactive),0.0059 (inactive),-3.99% (inactive),-9.89% (inactive)
CCOC(=O)N1CCC(Nc2nc3ccccc3n3cnnc23)CC1,501,-6.9% (inactive),-21.2% (inactive),59.5,-35.1% (inactive),117,-0.581 (inactive),-8.8e-06 (inactive),0.00645 (inactive),7.19% (inactive),18.1% (inactive)
O=C(Nc1ccc(N2CCN(Cc3ccccc3Cl)CC2)cc1)c1cccnc1,630,-4.2% (inactive),15.2% (inactive),65.6,-27% (inactive),102,-0.478 (inactive),1.4e-05 (inactive),0.00649 (inactive),-23.5% (inactive),-14.5% (inactive)
CN(C)c1oc(-c2ccccc2F)nc1C#N,576,5.5% (inactive),10.1% (inactive),104,-56.7% (inactive),111,-0.355 (inactive),-1.3e-05 (inactive),0.00727 (inactive),-3.37% (inactive),-12.5% (inactive)
c1ccc(-n2c(Sc3cnccn3)nnc2-c2cccs2)cc1,362,-24.6% (inactive),2.4% (inactive),100,-37.1% (inactive),149,-0.612 (inactive),-1.5e-05 (inactive),0.00525 (inactive),-2.69% (inactive),12.5% (inactive)
Cn1nc(CC(=O)Nc2ccc(N3CCN(C(=O)OC(C)(C)C)CC3)cc2)c2ccccc2c1=O,639,-32.6% (inactive),-11.8% (inactive),91.2,-34.7% (inactive),99,-0.493 (inactive),8.9e-05 (inactive),0.00619 (inactive),-10.5% (inactive),-50.4% (inactive)
CCc1nnc(NC(=O)C2CCCN2S(=O)(=O)c2ccc(C)cc2)s1 (centres undefined),445,-8.4% (inactive),24.1% (inactive),60.3,25.4% (inactive),123,-0.41 (inactive),1.6e-05 (inactive),0.00581 (inactive),2.82% (inactive),15.9% (inactive)
CCOC(=O)c1ccc(NC(=O)Nc2ccn(C)n2)cc1,354,8.8% (inactive),11.9% (inactive),110,-23.7% (inactive),100,-0.383 (inactive),-2.9e-05 (inactive),0.00615 (inactive),-16.4% (inactive),-66.8% (inactive)
CCOC(=O)Cc1nnc2c(Nc3ccc(C)cc3)nc3nonc3n12,352,1% (inactive),15% (inactive),87.3,6.7% (inactive),83,-0.612 (inactive),-1.4e-05 (inactive),0.00447 (inactive),23.5% (inactive),34.9% (inactive)
CCOc1ccc(NC(=O)CN(c2cc(C)cc(C)c2)S(=O)(=O)c2c(C)noc2C)cc1,785,-1.1% (inactive),23.6% (inactive),99.2,-14.8% (inactive),105,-0.574 (inactive),1.1e-05 (inactive),0.0058 (inactive),13.8% (inactive),-22.3% (inactive)
